Bioassay records as filed in PubChem.
HCMV antiviral – inhibitors of human cytomegalovirus; 410,000 tested, 4.5% active; activity change, negative = inhibition, % at 57.5 µM; HFF cells, HCMV-luciferase reporter, 72 h; active compounds read low; in the data active means activity change below about -60%; inconclusive means no clear call, values can overlap the other calls; inactive means above about -39%
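Compounds were evaluated in HFFs infected with an HCMV luciferase reporter virus (MOI 1 PFU/cell). Luciferase in lysates collected 72 h post infection served as the replication measure.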
Sm TGR block – blocks Schistosoma mansoni thioredoxin glutathione reductase; purified TGR, DTNB reduction, TNB absorbance 405 nm; AID 485364; Q962Y6; 360,000 tested, 3% active; Potency, µM (series often up to 114 µM), hits mostly inhibitors; further: nearly all actives have a fitted effect of over 60% in size
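First, TGR (20 nM dispensed) and NADPH were mixed with compound. Second, a 15 min room-temperature incubation followed. Third, further NADPH and then DTNB were added to start the reaction. Finally, TNB absorbance was monitored kinetically.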
Pf growth 48h – inhibits P. falciparum growth in the first generation, 48 h; P. falciparum luciferase growth in erythrocytes, 48 h; Potency, µM (top dose mostly 28.7 µM), hits mostly inhibitors; AID 504832; 310,000 tested, 5.9% active
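Luciferase-expressing parasites in RBCs, 2% Hct / 0.1% parasitemia final; RPMI 1640 + 0.5% Albumax; 37 C, 5% CO2, one generation; luminescence read-out, lower signal = inhibition.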
Giardia FBPA inh – inhibitors of Giardia lamblia fructose-1,6-bisphosphate aldolase. A8B2U2. purified Giardia FBPA. Potency, µM (series often up to 59.6 µM), most hits filed as inhibitors. 290,000 tested, 0.71% active. AID 2451; further: nearly all actives have a fitted effect of over 55% in size
Target sequence (A8B2U2 whole entry, looked up): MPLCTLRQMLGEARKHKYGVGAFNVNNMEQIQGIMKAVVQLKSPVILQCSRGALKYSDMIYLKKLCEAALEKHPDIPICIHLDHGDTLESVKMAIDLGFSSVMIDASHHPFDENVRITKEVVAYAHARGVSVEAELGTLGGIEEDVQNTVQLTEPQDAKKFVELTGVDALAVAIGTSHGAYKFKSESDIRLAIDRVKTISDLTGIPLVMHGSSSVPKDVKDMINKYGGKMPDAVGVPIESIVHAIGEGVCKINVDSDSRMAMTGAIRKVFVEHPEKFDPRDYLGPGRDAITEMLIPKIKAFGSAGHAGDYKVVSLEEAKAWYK
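Giardia FBPA (40 nM reagent) was preincubated 10 min at RT with compound (up to 57.5 uM final), then substrate plus GAPDH/TPI/NAD/arsenate coupling system with diaphorase/resazurin was added; resorufin fluorescence (525/598 nm) was read after 20 min.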
Pf growth 96h – P. falciparum growth inhibition at 96 hour, primary screen for plastid delayed-death inhibitors; P. falciparum luciferase reporter growth, 96 h; Potency, µM (titrated, usually from 28.7 µM), most hits filed as inhibitors; 320,000 tested, 6.9% active
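Plates of compound plus infected erythrocytes (2% hematocrit, 0.05% parasitemia final) incubate 96 hours, 37 C, 5% CO2. Detection reagent added; reduced luminescence from the parasites' luciferase reporter flags inhibition.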
Of the large screens only hits and unclear results are named; the others gave an inactive call. In the library only some 14% were active in any assay of this set; here they are far more common. Unless noted, the call rests on the fitted dose curve; in most records, active means well fitted curve in the direction sought with a large enough effect; inconclusive means small, poorly fitted or top-dose-only effect, or another doubt; inactive means no such curve, though single readings can be large; an effect the other way counts as inactive or inconclusive.

COc1ccc(C2/C=C\CN(Cc3ccccc3)C(C)C(=O)N2Cc2ccc(F)cc2)cc1 (centres undefined)	none (no result: HCMV antiviral, Sm TGR block, Pf growth 48h, Pf growth 96h)
Cc1ccccc1N1CCN(c2ccccc2NC(=O)/C=C\C(=O)O)CC1	none (no result: Sm TGR block, Pf growth 48h, Giardia FBPA inh, Pf growth 96h)
CC(COc1ccc(/C=C/c2ccccc2)cc1)[N+](C)(C)C (centres undefined)	HCMV antiviral -96, Pf growth 48h 1.3µM, Pf growth 96h 0.93µM
O=C(Nc1ccccn1)C1CCN(C(=O)Nc2ccccc2)CC1	none (no result: Giardia FBPA inh)
Cc1ccc(NC(=O)CSCC(=O)Nc2ncc3c(n2)CC(c2ccco2)CC3=O)cc1 (centres undefined)	Sm TGR block 50µM, Pf growth 96h inconclusive (no result: HCMV antiviral)
O=c1c(-c2cccc(F)c2)nc2cncnc2n1Cc1ccccc1Cl	none (no result: HCMV antiviral, Sm TGR block, Pf growth 48h, Pf growth 96h)
COc1ccc(-c2csc(NC(=O)c3ccc(N4C(=O)CCC4=O)cc3)n2)cc1	HCMV antiviral -67
CC(C)(C)c1ccc(/C([O-])=C(/C(=S)NCc2ccco2)[n+]2ccccc2)cc1	Sm TGR block 56.2µM, Giardia FBPA inh inconclusive (no result: HCMV antiviral, Pf growth 48h)
CCOC(=O)c1ccccc1NC(=O)CSc1ccc(-c2sc(C)nc2C)nn1	none (no result: Pf growth 48h, Giardia FBPA inh, Pf growth 96h)
CCN1CCN(c2cc(C)c3cc(NC(=O)/C=C/c4cccc(Cl)c4)ccc3n2)CC1	HCMV antiviral -101.4 (no result: Pf growth 48h, Giardia FBPA inh, Pf growth 96h)
O=C1/C(=C/c2cccnc2)SC(=S)N1N1CCOCC1	Sm TGR block 2.8µM, Pf growth 48h inconclusive
Cn1c(Cn2cnc([N+](=O)[O-])n2)nnc1SCC(=O)Nc1ccccc1	Pf growth 96h 2.9µM
Cc1ccc(C(=O)NC(=S)Nc2ccc(CN3CCCCC3)cc2)c(C)c1	HCMV antiviral inconclusive, Pf growth 48h inconclusive (no result: Sm TGR block)
CCOC(=O)c1[nH]nc(-c2cc(CC)c(O)cc2O)c1-c1cscn1	HCMV antiviral -102.6, Pf growth 48h inconclusive, Pf growth 96h inconclusive
CCC(=O)N(C)C[C@H]1Oc2cc(Br)ccc2S(=O)(=O)N([C@@H](C)CO)C[C@H]1C	none (no result: Sm TGR block, Pf growth 48h, Giardia FBPA inh, Pf growth 96h)
COc1ccc(Cl)cc1N1C(=NC(=O)C2CCCO2)SC2CS(=O)(=O)CC21 (centres undefined)	none
CCOC(=O)C1CCCN(CCc2ccccc2)C1 (centres undefined)	Giardia FBPA inh inconclusive, Pf growth 96h inconclusive
COC(=O)NCC(c1cccnc1)N1CCOCC1 (centres undefined)	none
Cc1cc(NC(=O)CSc2nc(Cc3ccccc3)c(C)[nH]2)no1	Sm TGR block 35.5µM
COc1cc(CNc2ccc3[nH]c(=O)[nH]c3c2)cc(Cl)c1OCC(=O)NC(C)(C)C	Sm TGR block inconclusive, Pf growth 48h inconclusive, Giardia FBPA inh 10µM
CC(C)c1ccc(-c2noc(SCC(=O)N(C)c3ccc(F)cc3)n2)cc1	none (no result: Pf growth 48h, Giardia FBPA inh, Pf growth 96h)
Cc1cn(C)c(CC(=O)NCc2cccc(Cl)c2)c1C(=O)O	none (no result: Pf growth 48h, Giardia FBPA inh, Pf growth 96h)
CN(CC(=O)Nc1ccc(F)cc1)C(=O)c1cc(-c2cccs2)nn1-c1ccccc1	none (no result: Giardia FBPA inh)
Cc1cc(Br)ccc1NC(=O)CCNS(=O)(=O)c1cccc2nonc12	none (no result: Pf growth 48h, Giardia FBPA inh, Pf growth 96h)
CC1CC(C)CN(CCOc2ccc(Cl)cc2Cl)C1 (centres undefined)	Pf growth 48h 10µM, Pf growth 96h inconclusive
CC(=O)c1ccc(S(=O)(=O)N2CCN(c3ccnc4cc(Cl)ccc34)CC2)cc1	HCMV antiviral -70 (no result: Sm TGR block, Pf growth 48h, Giardia FBPA inh, Pf growth 96h)
COc1cccc(N2CCN(C(=O)c3ccc(CS(=O)c4cccc(Cl)c4)o3)CC2)c1 (centres undefined)	HCMV antiviral -69.5 (no result: Pf growth 48h, Giardia FBPA inh, Pf growth 96h)
CC(C)N(C)NC(=S)Nc1ccccc1	none
Oc1ccccc1Nc1nc(-c2ccccc2O)nc2ccccc12	Pf growth 48h 1µM, Pf growth 96h 1.3µM
CN(CCC#N)C(=O)CSc1nnc(-c2c[nH]c3ccccc23)o1	Sm TGR block inconclusive
COc1ccc(Cn2c(CCC(=O)Nc3ccc(OC)c(Cl)c3)nc3cccnc32)cc1	none (no result: Pf growth 48h, Giardia FBPA inh, Pf growth 96h)
Cc1ccccc1-c1ccc(C(=O)NCc2ccccc2)o1	none
C#CCNC(=O)C1=C[C@@H](c2ccc(C(F)(F)F)cc2)[C@H](CCCO)[C@@H](OCC)O1	Pf growth 48h inconclusive, Pf growth 96h 12µM
COC(=O)CC(NS(=O)(=O)c1cccs1)c1ccc2c(c1)OCO2 (centres undefined)	none
Cc1ccsc1/C=N/NC(=O)CNC(=O)c1ccccc1	none
